We go through 49 compounds from PubChem BioAssay AID436 (Emory University Molecular Libraries Screening Center, 2006).

The campaign covered roughly 72,000 compounds. About 350 (0.49%) were called active. Many of the other results were omitted from the sample, so actives are more common in it than they were. Unmarked numbers belong to inactive results.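 The calls were made as follows: active = activity remaining at or below 50% of control, provided the compound also passes the data quality filters; inactive = the rest, including low values that fail the filters.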

Chain of Ubiquitin carboxyl-terminal hydrolase BAP1 (Homo sapiens) (Q92560 whole entry, looked up): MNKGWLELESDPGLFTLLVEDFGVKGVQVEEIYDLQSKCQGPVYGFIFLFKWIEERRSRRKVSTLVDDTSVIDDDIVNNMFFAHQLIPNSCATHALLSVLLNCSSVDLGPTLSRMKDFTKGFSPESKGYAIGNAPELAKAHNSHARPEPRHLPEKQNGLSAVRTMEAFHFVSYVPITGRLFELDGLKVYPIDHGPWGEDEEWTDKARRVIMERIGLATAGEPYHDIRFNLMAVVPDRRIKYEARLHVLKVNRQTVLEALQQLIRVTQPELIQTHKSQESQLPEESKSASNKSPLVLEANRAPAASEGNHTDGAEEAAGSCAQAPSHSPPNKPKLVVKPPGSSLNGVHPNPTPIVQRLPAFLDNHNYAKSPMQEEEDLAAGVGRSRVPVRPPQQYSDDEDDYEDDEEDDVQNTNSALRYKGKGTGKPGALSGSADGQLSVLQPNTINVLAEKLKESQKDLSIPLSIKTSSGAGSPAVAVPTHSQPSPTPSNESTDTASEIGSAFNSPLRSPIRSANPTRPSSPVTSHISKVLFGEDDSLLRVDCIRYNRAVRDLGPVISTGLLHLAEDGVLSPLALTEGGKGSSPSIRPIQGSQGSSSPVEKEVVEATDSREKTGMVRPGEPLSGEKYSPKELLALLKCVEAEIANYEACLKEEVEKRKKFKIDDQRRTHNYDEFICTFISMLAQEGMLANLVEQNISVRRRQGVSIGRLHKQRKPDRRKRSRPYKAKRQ

This experiment addresses Ubiquitin carboxyl-terminal hydrolase BAP1 (Homo sapiens) (UniProt Q92560). Nature of the experiment: BAP1 ubiquitin hydrolase activity blockers – biochemical, Ub-AMC fluorescence, kinetic, primary screen (AID 436).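 Also: 100% = DMSO wells rate and 0% = substrate alone blank rate.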 The note with it: recombinant BAP1, Ub-AMC hydrolysis fluorescence kinetic; at 20 µM; active compounds read low.
With `Cc1ccc2cccc(NC(=O)C34CC5CC(CC(C5)C3)C4)c2n1`, the activity remaining (% of control) was 149%.

Take `O=C1c2ccccc2-c2onc3c(N4CCCC4)ccc1c23`: the activity remaining (% of control) is 60.4%.

For the compound `Cc1nc(-c2ccc(NC(=O)c3cccc(Br)c3)cc2)cs1`, the activity remaining (% of control) was 162%.

For `Cc1cc(=O)oc2cc(OC(=O)c3ccc([N+](=O)[O-])cc3Cl)ccc12`, the activity remaining (% of control) was 479%.

Turning to `O=C(O)CCCC(=O)NC1=NCCS1`, the activity remaining (% of control) is 91.1%.

With `O=C1CSC(c2ccc([N+](=O)[O-])cc2)N1c1ccc(Br)cc1` (centres undefined), the activity remaining (% of control) was 83.1%.

With `COc1cc(NC(=O)COc2ccccc2)c(OC)cc1Cl`, the activity remaining (% of control) is 141%.

`COc1ccc(C2CC(c3c(-c4ccccc4)c4cc(Br)ccc4[nH]c3=O)=NN2C(=O)c2ccncc2)cc1` (centres undefined): the activity remaining (% of control) is 97.8%.

Consider `Cn1c(=N)n(CC(O)c2cccs2)c2ccccc21` (centres undefined), for which the activity remaining (% of control) was 85.6%.

Regarding `Cc1ccc(S(=O)(=O)N(CC(O)CN2C(=O)NC(C)(C)C2=O)c2cccc([N+](=O)[O-])c2)cc1` (centres undefined), the activity remaining (% of control) is 74.1%.

Take `CC(C)C(O)(c1ccccc1)c1cc[n+](C)cc1` (centres undefined): the activity remaining (% of control) is 229%.

`CC(C)c1ccc2c(c1)c(SC(C)(C)C)c(CC(C)(C)C(=O)O)n2Cc1ccc(Cl)cc1`: the activity remaining (% of control) is 17.2% (active).

Consider `O=C(Nc1cc2cccc([N+](=O)[O-])c2oc1=O)c1ccccc1[N+](=O)[O-]`, for which the activity remaining (% of control) is 61.5%.

On to `CCC(C)(C)n1nnnc1C(c1cccs1)N1CCN(Cc2ccccc2)CC1` (centres undefined), for which the activity remaining (% of control) was 85.8%.

On to `COc1ccc(OC)c(NC(=O)c2cc(Cl)ccc2[N+](=O)[O-])c1`, for which the activity remaining (% of control) was 90.2%.

As for `N#CCSc1nc2ccccc2c(=O)n1-c1ccccc1`, the activity remaining (% of control) is 109%.

As for `Cc1cc(O)c2c(=O)c(-c3csc(C)n3)c(C(F)(F)F)oc2c1`, the activity remaining (% of control) is 130%.

Consider `CC(C)(C)C(O)Cn1c(=N)n(Cc2ccc(Cl)cc2)c2ccccc21` (centres undefined), for which the activity remaining (% of control) was 201%.

In the case of `Brc1ccc(-c2nc3ccccc3nc2-c2ccccc2)cc1`, the activity remaining (% of control) was 66.2%.

On to `Cc1ccc2nc(NC(=O)c3ccccc3[N+](=O)[O-])sc2c1`, for which the activity remaining (% of control) was 91.2%.

Take `O=C(Nc1ccc(-c2nc3ccccc3o2)cc1)c1ccc(S(=O)(=O)N2CCCCC2)cc1`: the activity remaining (% of control) is 288%.

In the case of `CC(C)(C)C(=O)Nc1ccc(C(=O)Nc2ccc(Sc3ccc([N+](=O)[O-])cc3)cc2)cc1`, the activity remaining (% of control) was 57.4%.

With `COc1ccc(C(=O)Nc2cccc(C)n2)cc1[N+](=O)[O-]`, the activity remaining (% of control) is 80.8%.

For the compound `O=C1C2C3C=CC(O3)C2C(=O)N1c1ccc(Br)cc1[N+](=O)[O-]` (centres undefined), the activity remaining (% of control) is 77.6%.

As to `O=c1oc2ccccc2cc1-c1nnc(-c2ccccc2)o1`, the activity remaining (% of control) was 380%.

For `Cc1ccc(S(=O)(=O)NCCN=Cc2ccc3c(c2)OCO3)cc1`, the activity remaining (% of control) is 99.1%.

As for `CCOC(=O)C(C(=O)OCC)n1ccc(=O)[nH]c1=O`, the activity remaining (% of control) is 71.2%.

Take `CCOc1ccc(CN(Cc2ccco2)C(c2cccs2)c2nnnn2C(C)(C)C)cc1` (centres undefined): the activity remaining (% of control) is 36.6% (active).

For the compound `Nc1nnc(-c2ccccc2SCc2ccc(F)cc2)s1`, the activity remaining (% of control) was 68.2%.

With `CC1=C(C(=O)OCc2ccccc2)C(c2ccccc2I)NC(=O)N1C` (centres undefined), the activity remaining (% of control) is 104%.

`COc1cccc(NS(=O)(=O)c2ccc3[nH]cc(C(=O)NCCCOC(C)C)c(=O)c3c2)c1`: the activity remaining (% of control) is 79.5%.

As to `N#Cc1c(NC(=O)CCCN2C(=O)c3ccccc3C2=O)oc(-c2ccccc2)c1-c1ccccc1`, the activity remaining (% of control) was 56.8%.

For `Cc1cc(Br)ccc1N1C(=O)C2CCCCC2C1=O` (centres undefined), the activity remaining (% of control) is 93.8%.

Regarding `Fc1ccc(-c2ccc(-c3nn4c(-c5ccco5)nnc4s3)o2)cc1`, the activity remaining (% of control) was 49.1% (active).

With `Cn1c(C#CC(C)(C)O)cc2ccccc21`, the activity remaining (% of control) was 106%.

Consider `O=C(Cc1cccc2ccccc12)Nc1ccccc1-c1nc2ccccc2s1`, for which the activity remaining (% of control) was 75.2%.

Consider `COCCc1nnc(NC(=O)c2ccc([N+](=O)[O-])cc2)s1`, for which the activity remaining (% of control) was 111%.

For `Cn1c(SCC(=O)c2ccc(Cl)cc2)nc2c1c(=O)[nH]c(=O)n2C`, the activity remaining (% of control) was 112%.

With `S=c1[nH]nc(COc2ccccc2)o1`, the activity remaining (% of control) is 52.5%.

Take `COc1ccc(C2C(N3C(=O)c4cccc([N+](=O)[O-])c4C3=O)C(=O)N2c2ccc(C)c(C)c2)cc1OC` (centres undefined): the activity remaining (% of control) was 85.8%.

`Cc1ccc[n+](CC(=O)c2ccc(Cl)cc2)c1C`: the activity remaining (% of control) is 57.4%.

Turning to `Cc1cccc2cc(CN(Cc3ccc4c(c3)OCO4)Cc3nnnn3C3CCCC3)c(=O)[nH]c12`, the activity remaining (% of control) was 53.1%.

For the compound `N#Cc1cccc2c1-c1ccc([N+](=O)[O-])cc1C2=O`, the activity remaining (% of control) was 96.3%.

With `CCC(=O)OCC1OC(n2ccc(=O)[nH]c2=O)CC1OC(=O)CC` (centres undefined), the activity remaining (% of control) was 130%.

For the compound `CC(C)C(=O)N1c2ccccc2NC2=C(C(=O)CC(c3ccccc3)C2)C1c1ccc(F)cc1` (centres undefined), the activity remaining (% of control) is 63.6%.

`NC(=O)c1ccccc1NC(=O)COc1ccc([N+](=O)[O-])cc1`: the activity remaining (% of control) is 138%.

In the case of `Clc1ccc2[nH]c3ccccc3c2c1`, the activity remaining (% of control) is 65%.

In the case of `COc1ccc(C(=O)Nc2ccc3oc(-c4ccc(C)cc4)nc3c2)cc1[N+](=O)[O-]`, the activity remaining (% of control) was 77%.

Turning to `Cc1ccc(S(=O)(=O)CCc2nnc(NC(=O)c3ccc(C(C)(C)C)cc3)s2)cc1`, the activity remaining (% of control) is 50.6%.
